Records with an inconclusive call do not appear. Entries that show only a call come without a potency. Activity calls are given as the source filed them. Unless noted, calls follow the shape of the dose curve; as a rule, active = well fitted curve in the direction sought with a large enough effect in the repeat runs; inconclusive = weak or mixed curves; inactive = no such curve, though single readings can be large; an effect the other way counts as inactive or inconclusive.
Key:
[1] = target: Aryl hydrocarbon receptor (Homo sapiens) (UniProt P35869); experiment: qHTS assay to identify small molecule that activate the aryl hydrocarbon receptor (AhR) signaling pathway (AID 743085); also: nearly all actives have a fitted effect of over 15% in size; also: potency is read from the fitted curve at half-maximal effect;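 as to activation: HG2L7.5c1 human HepG2 liver cells with stably integrated DRE-driven firefly reporter; series mostly up to about 70 µM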
Outline: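 AhR agonist activity is inferred from enhanced light output of a DRE-controlled firefly luciferase reporter in HepG2 cells, measured with ONE-Glo following 24 h treatment at 37C.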

[2] = qHTS assay to identify small molecule that activate the aryl hydrocarbon receptor (AhR) signaling pathway - cell viability counter screen (AID 743086);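 also: HepG2 liver cells carrying the AhR DRE luciferase reporter; series mostly up to about 70 µM; nearly all actives have a fitted effect of over 45% in size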
Outline: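 HepG2-AhR-luc (HG2L7.5c1) cells, 4000/well, were preincubated 5 h at 37C, exposed to compound in qHTS format for 24 hr at 37C, then given CellTiter-Fluor for 30 min; viability was read as fluorescence in the reporter wells.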

[3] = target: Peroxisome proliferator-activated receptor gamma (Homo sapiens) (UniProt P37231); experiment: qHTS assay to identify small molecule agonists of the peroxisome proliferator-activated receptor gamma (PPARg) signaling pathway (AID 743094; active = well fitted activation curve with a large enough effect in the signal ratio in the repeat runs, not every such curve was filed as active; the % refers to the signal ratio)
Outline: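 Compounds dissolved in DMSO were added to PPARg UAS-bla HEK293H cells for 17 h at 37C, and reporter expression was quantified by fluorescence intensity after 1 h with LiveBLAzer B/G FRET substrate.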

[4] = qHTS assay to identify small molecule antagonists of the peroxisome proliferator-activated receptor gamma (PPARg) signaling pathway - cell viability counter screen (AID 743194); settings: Potency: co-treated with 50 nM rosiglitazone; also: nearly all actives have a fitted effect of over 55% in size
Outline: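 PPARg-UAS-bla HEK293H cells were plated, rested 5 h at 37 C, then treated with compounds plus rosiglitazone (50 nM final) for 17 h at 37 C; viability was then read by CellTiter-Glo luminescence after 30 min at room temperature.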

[5] = qHTS assay for small molecule agonists of the antioxidant response element (ARE) signaling pathway (AID 743202; active = well fitted activation curve with a large enough effect in the signal ratio in the repeat runs, not every such curve was filed as active; the % refers to the signal ratio; also: potency is read from the fitted curve at half-maximal effect)
Outline: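 Compounds delivered in DMSO to ARE-bla HepG2 cells (2,000 cells/well, pre-incubated 5 h) and left 16 h at 37 C. LiveBLAzer B/G FRET substrate then added for 2 h at RT before fluorescence reading.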

[6] = qHTS assay for small molecule agonists of the antioxidant response element (ARE) signaling pathway - cell viability counter screen (AID 743203; calls by dose curve; also: nearly all actives have a fitted effect of over 55% in size)
Outline: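 Following 16 hrs of compound treatment at 37C, HepG2 cells with an ARE-controlled beta-lactamase gene were lysed with CellTiter-Glo. Luminescence was read after 30 min at room temperature.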

[7] = qHTS assay for small molecule activators of the heat shock response signaling pathway - cell viability counter screen (AID 743209); also: nearly all actives have a fitted effect of over 50% in size
Outline: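 Readout: CellTiter-Glo luminescence, 30 min at room temperature. System: HSE-bla HeLa cells, 1500/well, plated overnight. Treatment: compounds in DMSO, 5 h at 37 C.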

[8] = qHTS assay for small molecule activators of the heat shock response signaling pathway (AID 743210; active = well fitted activation curve with a large enough effect in the signal ratio in the repeat runs, with a control signal flat, not every such curve was filed as active; the % refers to the signal ratio;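 also: HeLa cells with beta-lactamase reporter driven by heat shock elements; series mostly up to about 63 µM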)
Outline: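 Reporter gene assay: HeLa cells stably bearing an HSE-bla construct, compound treatment 5 h at 37 C, LiveBLAzer substrate 2.5 h at RT, fluorescence intensity.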

[9] = qHTS assay to identify small molecule agonists of the peroxisome proliferator-activated receptor delta (PPARd) signaling pathway - cell viability counter screen (AID 743211); also: nearly all actives have a fitted effect of over 55% in size
Outline: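 qHTS cell viability: PPARd-bla HEK293H; 17 h cpd, 37C; CellTiter-Glo, luminescence at 30 min RT.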

[10] = target: Peroxisome proliferator-activated receptor gamma (Homo sapiens) (UniProt P37231); experiment: qHTS assay to identify small molecule antagonists of the peroxisome proliferator-activated receptor gamma (PPARg) signaling pathway (AID 743191; calls by dose curve; also: series mostly up to about 63 µM; nearly all actives have a fitted effect of over 30% in size)
Outline: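 GeneBLAzer PPARg UAS-bla HEK293H cells carrying a UAS-driven beta-lactamase reporter were plated at 3000 cells/well, preincubated 5 h at 37C, then given compound for 17 h at 37C; LiveBLAzer B/G FRET substrate was read after 1 h at room temperature.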

Sequence of Peroxisome proliferator-activated receptor gamma (Homo sapiens) (P37231 whole entry, looked up): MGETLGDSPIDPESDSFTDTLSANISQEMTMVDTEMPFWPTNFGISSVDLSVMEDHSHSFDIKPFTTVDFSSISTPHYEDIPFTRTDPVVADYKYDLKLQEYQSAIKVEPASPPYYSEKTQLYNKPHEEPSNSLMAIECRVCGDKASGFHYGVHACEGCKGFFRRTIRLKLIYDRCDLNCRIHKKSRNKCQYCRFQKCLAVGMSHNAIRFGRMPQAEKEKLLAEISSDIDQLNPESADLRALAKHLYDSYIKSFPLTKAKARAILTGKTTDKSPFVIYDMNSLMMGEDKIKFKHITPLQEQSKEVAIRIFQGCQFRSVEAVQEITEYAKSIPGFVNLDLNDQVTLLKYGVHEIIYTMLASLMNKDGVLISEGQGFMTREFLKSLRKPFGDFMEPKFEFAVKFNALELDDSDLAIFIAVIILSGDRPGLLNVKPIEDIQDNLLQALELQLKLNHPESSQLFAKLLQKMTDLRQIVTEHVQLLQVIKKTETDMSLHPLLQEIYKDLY
Sequence of Aryl hydrocarbon receptor (Homo sapiens) (P35869 whole entry, looked up): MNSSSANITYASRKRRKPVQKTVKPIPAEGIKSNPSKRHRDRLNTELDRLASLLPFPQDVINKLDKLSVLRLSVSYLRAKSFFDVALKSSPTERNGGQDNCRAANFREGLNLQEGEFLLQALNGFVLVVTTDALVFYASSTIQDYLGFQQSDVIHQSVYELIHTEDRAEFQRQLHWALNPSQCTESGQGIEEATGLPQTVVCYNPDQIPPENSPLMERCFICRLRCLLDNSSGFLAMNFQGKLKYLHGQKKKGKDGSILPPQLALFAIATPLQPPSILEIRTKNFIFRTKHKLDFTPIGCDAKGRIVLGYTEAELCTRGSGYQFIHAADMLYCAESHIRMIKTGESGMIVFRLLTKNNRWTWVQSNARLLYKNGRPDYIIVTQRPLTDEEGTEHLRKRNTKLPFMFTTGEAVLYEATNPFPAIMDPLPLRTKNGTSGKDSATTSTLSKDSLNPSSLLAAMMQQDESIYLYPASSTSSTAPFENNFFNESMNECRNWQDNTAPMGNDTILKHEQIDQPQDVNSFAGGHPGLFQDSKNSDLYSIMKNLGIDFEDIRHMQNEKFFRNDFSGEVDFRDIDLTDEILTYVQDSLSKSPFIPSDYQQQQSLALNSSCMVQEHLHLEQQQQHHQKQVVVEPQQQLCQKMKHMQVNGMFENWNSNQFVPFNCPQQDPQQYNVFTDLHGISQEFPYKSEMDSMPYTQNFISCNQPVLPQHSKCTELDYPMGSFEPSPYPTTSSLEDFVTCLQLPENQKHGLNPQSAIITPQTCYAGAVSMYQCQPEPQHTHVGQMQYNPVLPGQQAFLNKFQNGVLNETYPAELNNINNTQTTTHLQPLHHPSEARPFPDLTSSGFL

SMILES	Potency [1]	Potency [2]	outcome [3]	Potency [4]	Potency [5]	Potency [6]	Potency [7]	Potency [8]	Potency [9]	Potency [10]
C=C1CC[C@@]2(O)[C@H]3Cc4ccc(O)c5c4[C@@]2(CCN3CC2CC2)[C@H]1O5	inactive	inactive	inactive	inactive	inactive	inactive	inactive	inactive	inactive	–
CCCCCCC1CCOC1=O (stereo unspecified)	inactive	inactive	inactive	inactive	inactive	inactive	inactive	inactive	inactive	–
C=C1C[C@@H]2[C@H](CC[C@]3(C)C(=O)CC[C@@H]23)[C@@]2(C)C=CC(=O)C=C12	inactive	inactive	inactive	inactive	2.66 µM (active)	inactive	–	inactive	inactive	–
C/C=C/CC#N	inactive	inactive	inactive	inactive	inactive	inactive	inactive	inactive	inactive	–
CS(=O)(=O)Cl	inactive	inactive	inactive	inactive	inactive	inactive	inactive	inactive	inactive	–
O=C(O)c1c(Cl)ccc2cc(Cl)cnc12	inactive	inactive	inactive	inactive	–	inactive	inactive	–	inactive	–
O=C(CCl)NCO	inactive	inactive	inactive	inactive	–	inactive	inactive	–	inactive	–
CCCCCCC(=O)CCCCCC/C=C/C[C@@H](O)[C@H](O)[C@@](N)(CO)C(=O)O	inactive	inactive	inactive	inactive	–	inactive	inactive	inactive	inactive	–
O=[N+]([O-])CCO	inactive	inactive	inactive	inactive	–	inactive	inactive	–	inactive	–
CNC(=O)Oc1ccccc1C(C)C	inactive	inactive	inactive	inactive	inactive	inactive	inactive	–	inactive	–
CC(C)(C)c1cc(O)ccc1O	26.6 µM (active) [middle of 4 runs]	inactive	inactive	inactive	3.86 µM (active)	–	inactive	inactive	–	–
CC1N=C(N)OC1c1ccccc1 (stereo unspecified)	inactive	inactive	inactive	inactive	inactive	inactive	–	inactive	inactive	–
CCOC(=O)CCl	inactive	inactive	inactive	inactive	–	inactive	inactive	inactive	inactive	–
O=C(Cl)CCl	inactive	inactive	inactive	inactive	–	inactive	inactive	inactive	inactive	–
Oc1ccc(Cc2ccc(O)cc2)cc1	inactive	inactive	inactive	inactive	27.5 µM (active)	inactive	inactive	–	inactive	–
NNCc1ccccc1	55.5 µM (active)	inactive	inactive	inactive	5.55 µM (active)	inactive	inactive	inactive	inactive	–
O=P(O)(O)CN(CP(=O)(O)O)CP(=O)(O)O	inactive	inactive	inactive	inactive	inactive	inactive	inactive	–	inactive	–
C[C@]12C=CC(=O)C=C1CC[C@@H]1[C@@H]2CC[C@@]2(C)[C@H]1CC[C@]2(C)O	inactive	inactive	inactive	inactive	–	inactive	inactive	inactive	inactive	–
CCOC(=O)NC(C)(C)Cc1ccc(Cl)cc1	inactive	inactive	inactive	inactive	inactive	inactive	inactive	inactive	inactive	–
Cc1ccc(Cl)c(O)c1	inactive	inactive	inactive	inactive	inactive	inactive	–	inactive	inactive	–
O=C(O)CBr	inactive	inactive	inactive	inactive	inactive	inactive	–	inactive	inactive	–
O=C(O)C(F)(F)C(F)(F)C(F)(F)C(F)(F)C(F)(F)C(F)(F)F	inactive	inactive	inactive	–	–	inactive	inactive	inactive	inactive	–
CN(C)CCN(C)C	inactive	inactive	–	inactive	inactive	inactive	inactive	–	inactive	inactive
O=C(Cl)c1ccccc1	inactive	inactive	–	–	–	inactive	inactive	inactive	inactive	inactive
COC(=O)[C@@H](N)CCCN/C(N)=N/[N+](=O)[O-]	inactive	inactive	–	inactive	–	inactive	inactive	–	inactive	inactive
ClCCCCl	inactive	inactive	–	inactive	inactive	inactive	inactive	inactive	inactive	inactive
CC(C)(C)C(=O)Cl	inactive	inactive	–	inactive	inactive	inactive	–	inactive	inactive	inactive
C=CCc1cc(OC)c2c(c1)OCO2	inactive	inactive	–	inactive	inactive	inactive	inactive	–	inactive	inactive
C=C(C)[C@H]1CN[C@H](C(=O)O)[C@H]1CC(=O)O	inactive	inactive	–	inactive	inactive	inactive	inactive	inactive	inactive	inactive
c1cncc([C@@H]2CCCCN2)c1	inactive	inactive	–	–	inactive	inactive	inactive	inactive	inactive	inactive

From PubChem BioAssay (Tox21)
